Compounds without any hit were thinned out: in the full panel of roughly 83,000, 20% have a hit.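 Results are percent growth after 48 hours of single-concentration exposure. 100 means growth as in untreated cells, lower positive values show inhibition; negative values down to -100 show cell death.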 The source made the active and inactive calls. The calls were made as follows: active = growth percent below 10; inactive = the rest.
Key:
Test in all cases: NCI-60 one-dose screen, 48 h (100 = growth as untreated, 0 = no growth, -100 = all killed)
Settings in all cases: 10 µM unless noted
SR leukemia = system: SR leukemia
RPMI-8226 leukemia = system: RPMI-8226 leukemia
OVCAR-8 ovarian = system: OVCAR-8 ovarian
OVCAR-5 ovarian = system: OVCAR-5 ovarian
OVCAR-4 ovarian = system: OVCAR-4 ovarian
SK-OV-3 ovarian = system: SK-OV-3 ovarian
IGROV1 ovarian = system: IGROV1 ovarian
OVCAR-3 ovarian = system: OVCAR-3 ovarian
HS 578T breast = system: HS 578T breast
NCI/ADR-RES ovarian = system: NCI/ADR-RES ovarian
T-47D breast = system: T-47D breast
BT-549 breast = system: BT-549 breast
MDA-MB-435 melanoma = system: MDA-MB-435 melanoma
SW-620 colon = system: SW-620 colon
MCF7 breast = system: MCF7 breast
HCT-116 colon = system: HCT-116 colon
HCC-2998 colon = system: HCC-2998 colon
KM12 colon = system: KM12 colon

Measured: growth

O=C(Nc1ccc(Cl)cc1)c1cc2cc(F)ccc2cc1O
active: SR leukemia 4.79% | RPMI-8226 leukemia -8.91% | OVCAR-8 ovarian 8.21% | SK-OV-3 ovarian -18.7% | NCI/ADR-RES ovarian 4.6% | T-47D breast -7.01% | BT-549 breast 1.77% | MCF7 breast 7.1%
inactive: OVCAR-5 ovarian 29.9% | OVCAR-4 ovarian 26.4% | IGROV1 ovarian 42.5% | OVCAR-3 ovarian 23% | HS 578T breast 18.6% | MDA-MB-435 melanoma 10.5% | SW-620 colon 15.5% | HCT-116 colon 12.3% | HCC-2998 colon 27.8% | KM12 colon 12.3%

CCOc1ccc(-n2nc(C(=O)Nc3ccccc3)nc2-c2cc(OC)c(OC)c(OC)c2)cc1
inactive: SR leukemia 17% | RPMI-8226 leukemia 47.4% | OVCAR-8 ovarian 61.6% | OVCAR-5 ovarian 84.1% | OVCAR-4 ovarian 59.5% | SK-OV-3 ovarian 51% | IGROV1 ovarian 55.1% | OVCAR-3 ovarian 43.2% | HS 578T breast 39.6% | NCI/ADR-RES ovarian 45.7% | T-47D breast 39.4% | BT-549 breast 60.9% | SW-620 colon 36.2% | MCF7 breast 37% | HCT-116 colon 21.2% | KM12 colon 27.5%
active: MDA-MB-435 melanoma 0.193%

CCOc1nc(-c2ccccc2)cc2c(O)c(C(=O)N/N=C/c3ccc(O)cc3O)[nH]c(=O)c12
active: NCI/ADR-RES ovarian -40.1%
inactive: SR leukemia 27% | RPMI-8226 leukemia 38% | OVCAR-8 ovarian 14.5% | OVCAR-5 ovarian 43.6% | OVCAR-4 ovarian 39.3% | SK-OV-3 ovarian 41.6% | IGROV1 ovarian 15.6% | OVCAR-3 ovarian 30.9% | HS 578T breast 82.9% | T-47D breast 34.3% | BT-549 breast 58.9% | MDA-MB-435 melanoma 48.3% | SW-620 colon 44.6% | MCF7 breast 46.3% | HCT-116 colon 18.6% | KM12 colon 42.3%

COc1ccc(CN2c3ccccc3Sc3ccccc32)c(C(F)(F)F)c1
active: OVCAR-3 ovarian 5.59% | MDA-MB-435 melanoma -33.6% | HCT-116 colon 7.74%
inactive: SR leukemia 12.1% | RPMI-8226 leukemia 28.8% | OVCAR-8 ovarian 31.1% | OVCAR-5 ovarian 65.5% | OVCAR-4 ovarian 44.2% | SK-OV-3 ovarian 17.8% | IGROV1 ovarian 43.4% | HS 578T breast 22.8% | NCI/ADR-RES ovarian 22.7% | T-47D breast 25.9% | BT-549 breast 53.5% | SW-620 colon 25.8% | MCF7 breast 24.5% | KM12 colon 20%

CCOc1ccc(-n2nc(C(=O)Nc3cc(OC)c(OC)c(OC)c3)nc2-c2cc(OC)c(OC)c(OC)c2)cc1
inactive: SR leukemia 40.7% | RPMI-8226 leukemia 55.7% | OVCAR-8 ovarian 74% | OVCAR-5 ovarian 102% | OVCAR-4 ovarian 68.1% | SK-OV-3 ovarian 99.7% | IGROV1 ovarian 90.8% | OVCAR-3 ovarian 86.9% | HS 578T breast 65.6% | NCI/ADR-RES ovarian 85.8% | T-47D breast 51.4% | BT-549 breast 91.4% | MDA-MB-435 melanoma 79.6% | SW-620 colon 95.5% | MCF7 breast 83.2% | HCT-116 colon 75.8% | KM12 colon 81.8%
